PAX8 inh HTS – PAX8 transcriptional activity inhibition | RMG-I TPO-luciferase reporter, SteadyGlo, 24 h | inhibition, % at 12.6 µM | 360,000 tested, 1.2% active;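 active = mean replicate inhibition at least 60% with every replicate also reaching 60%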;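 also: luciferase light reporting Pax8 driven TPO promoter activity; plate controls were median of neutral control wells for no effect and mitoxantrone controls for full effect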
EWS-Fli inh – inhibitors of EWS/Fli oncoprotein transcriptional activity | 350,000 tested, 0.67% active | A673 NR0B1-luciferase reporter, viability-normalised | inhibition, % at 12.6 µM;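 active = mean inhibition of at least 50% after viability correction, with every replicate also passing that limit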;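 also: firefly luciferase signal divided by Alamar Blue viability fluorescence both relative to DMSO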
Shn3 inh set2 – reduces Shn3 3'UTR luciferase signal in osteoblasts; 360,000 tested, 0.52% active; inhibition, % at 12.5 µM; Clone20 osteoblast Shn3 3'UTR firefly luciferase, 24 h;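 active = mean inhibition of at least 75% with every replicate also reaching 75%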;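 also: 0% = median of neutral control wells and 100% = pilot-screen positive control compound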
Peg3 prom inh-1 – inhibitors of Peg3 promoter; HeLa PEG-Prom luciferase reporter, luminescence, overnight; inhibition, % at 20 µM; 360,000 tested, 1.7% active; AID 588405;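 active = inhibition of at least 50% at 20 µM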
TRPM1 prom inh – reduces MITF-dependent TRPM1 promoter luciferase signal; SK-MEL-5 TRPM1 promoter luciferase, 24 h; inhibition, % at 12.5 µM; 330,000 tested, 0.83% active; AID 488899;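 active = mean inhibition across replicates of 60% or more, whatever share of single replicates reaches that level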
ABHD5-PLIN5 inh – ABHD5-PLIN5 protein interaction inhibition; 360,000 tested, 0.78% active; Split G. princeps luciferase complementation, luminescence, 4 h; inhibition, % at 4 µM; AID 602281; Q00G26+Q8WTS1;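 active = inhibition above the mean inhibition across every tested compound plus 3 SD, cut at about 22% in these data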;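 also: 0% = DMSO only wells and the 100% control is not disclosed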
Peg3 prom inh-2 – Peg3 promoter inhibition confirmation | inhibition, % at 20 µM | AID 602417 | 1,300 tested, 84% active | shares compounds with Peg3 prom inh-1 | HeLa PEG-Prom luciferase reporter, luminescence, overnight;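 active = at 20 µM dose, 40% or more inhibition averaged across four replicates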
An asterisk follows results filed as active; ! = not confirmed by another sample. Hits are enriched below; roughly 3% of the tested compounds scored in any of these assays.

For O=C(C[C@H]1C[C@H](C(=O)N2CCCCC2)[C@@]2(CCc3ccccc3)c3[nH]c4ccc(Cl)cc4c3CCN2C1=O)NCCN1CCOCC1 the results were Shn3 inh set2 1, Peg3 prom inh-1 80*, TRPM1 prom inh -3, ABHD5-PLIN5 inh 3 and Peg3 prom inh-2 -2.
For Cc1ccccc1-c1ccc(C2[C@@H]3CN(C(=O)Cc4ccccc4)C[C@H]2N3)cc1 (stereo not given in full) the results were PAX8 inh HTS 33 and EWS-Fli inh 56*!.
For Cc1nc2c(OCc3ccc(OC(F)F)cc3)cccn2c1N(C)C(=O)CCC1CCCC1 the results were PAX8 inh HTS 19, EWS-Fli inh 22, Shn3 inh set2 47, Peg3 prom inh-1 65*, ABHD5-PLIN5 inh 10 and Peg3 prom inh-2 54*.
For C[C@@H]1CCCCO[C@@H](CN(C)Cc2ccc(Cl)c(Cl)c2)[C@@H](C)CN([C@@H](C)CO)C(=O)c2cc(NC(=O)NC3CCCCC3)ccc2O1 the results were PAX8 inh HTS 53 and EWS-Fli inh -5.
`CC(=O)n1cc([C@H]2C=C(C(=O)NCc3ccccc3)O[C@@H](OCc3ccc(CO)cc3)C2)c2ccccc21` gave PAX8 inh HTS 18, EWS-Fli inh 15, Shn3 inh set2 3, Peg3 prom inh-1 55*, TRPM1 prom inh 3, ABHD5-PLIN5 inh 1 and Peg3 prom inh-2 47*.
Screening C[C@@H]1CN([C@H](C)CO)C(=O)c2cc(N(C)C)ccc2O[C@@H](C)CCCCO[C@H]1CN(C)C(=O)Nc1ccccc1 returned PAX8 inh HTS 11 and EWS-Fli inh 0.
Screening Cc1ccc(C(=O)NCCc2cccs2)cc1 returned PAX8 inh HTS 43, EWS-Fli inh 64*, Shn3 inh set2 38, Peg3 prom inh-1 62*, TRPM1 prom inh 54, ABHD5-PLIN5 inh 5 and Peg3 prom inh-2 44*.
`O=C(/C=C/c1ccc2ccccc2n1)N1CCN(c2ccccc2)CC1` gave PAX8 inh HTS 10, EWS-Fli inh 10, Shn3 inh set2 -5, Peg3 prom inh-1 28, TRPM1 prom inh 0 and ABHD5-PLIN5 inh 4.
CN(CCC#N)C(=O)COC(=O)c1ccccc1C(=O)c1ccc(Cl)c([N+](=O)[O-])c1 was read as PAX8 inh HTS 11, EWS-Fli inh 46, Shn3 inh set2 7, Peg3 prom inh-1 95*, TRPM1 prom inh 66*, ABHD5-PLIN5 inh -3 and Peg3 prom inh-2 33.
Screening Cc1cc(Br)ccc1NC(=O)CNC(=O)Cn1ncc(Cl)c(Cl)c1=O returned PAX8 inh HTS 9, EWS-Fli inh 27, Shn3 inh set2 58, Peg3 prom inh-1 111*, TRPM1 prom inh 94*, ABHD5-PLIN5 inh -2 and Peg3 prom inh-2 98*.
Screening CN(C)CC1CCC/C(=C\c2ccc(OC(=O)/C=C/c3ccccc3)cc2)C1=O (stereo not given) returned EWS-Fli inh -5, Shn3 inh set2 14, Peg3 prom inh-1 101*, TRPM1 prom inh 69*, ABHD5-PLIN5 inh 1 and Peg3 prom inh-2 100*.
Screening CCc1ccc(NC(=O)CSc2nc3ccccc3c(=O)n2CCCN2CCC(C)CC2)cc1 returned PAX8 inh HTS 32, EWS-Fli inh 23, Shn3 inh set2 26, Peg3 prom inh-1 93*, TRPM1 prom inh -12, ABHD5-PLIN5 inh 10 and Peg3 prom inh-2 95*.
O=C(/C=C/c1ccccc1Br)c1ccc2c(c1)OCO2 was read as PAX8 inh HTS -75, EWS-Fli inh -51, Shn3 inh set2 10, Peg3 prom inh-1 -106, TRPM1 prom inh -28 and ABHD5-PLIN5 inh 0.
For S=C(NCc1ccc2[nH]c3c(c2c1)CCCC3)Nc1ccccc1 the results were PAX8 inh HTS 16, EWS-Fli inh -5, Shn3 inh set2 2, Peg3 prom inh-1 12, TRPM1 prom inh 0 and ABHD5-PLIN5 inh -6.
`Cc1ccc(S(=O)(=O)N(C)C[C@H]2Oc3ccc(NS(=O)(=O)c4ccc(F)cc4)cc3CC(=O)N([C@H](C)CO)C[C@H]2C)cc1` gave PAX8 inh HTS 104* and EWS-Fli inh -16.
COc1ccc(NC(=O)N(C)C[C@@H]2OCCCC[C@@H](C)Oc3ccc(NS(=O)(=O)c4ccc(F)cc4)cc3C(=O)N([C@@H](C)CO)C[C@H]2C)cc1 was read as PAX8 inh HTS 6 and EWS-Fli inh 1.
`COc1ccc(/C=N/Nc2nncc3ccccc23)cc1` gave PAX8 inh HTS 6, EWS-Fli inh 67*, Shn3 inh set2 12, Peg3 prom inh-1 56*, TRPM1 prom inh 5, ABHD5-PLIN5 inh -1 and Peg3 prom inh-2 46*.
O=Cc1cn(-c2ccccc2)nc1-c1ccccc1 was read as PAX8 inh HTS -47, EWS-Fli inh -44, Shn3 inh set2 -35, Peg3 prom inh-1 -72, TRPM1 prom inh -42 and ABHD5-PLIN5 inh 3.
Cc1ccccc1NN=Nc1nc2c([nH]1)c(=O)n(C)c(=O)n2C was read as PAX8 inh HTS 2, EWS-Fli inh 7, Shn3 inh set2 14, Peg3 prom inh-1 2, TRPM1 prom inh 8 and ABHD5-PLIN5 inh 0.
`COc1ccc(-c2cc(C(=O)Nc3ccc(C)c(C)c3)no2)cc1` gave PAX8 inh HTS -3, EWS-Fli inh -5, Shn3 inh set2 -14, Peg3 prom inh-1 8, TRPM1 prom inh -7 and ABHD5-PLIN5 inh 2.
Screening CC(C)n1cnc2c(Nc3cccc(Cl)c3)nc(NCCCO)nc21 returned PAX8 inh HTS 13, EWS-Fli inh -14, Shn3 inh set2 -8, Peg3 prom inh-1 33, TRPM1 prom inh 31 and ABHD5-PLIN5 inh 2.
COc1cccc(/C=C2\SC(=S)N(CCCC(=O)NC3=NCCS3)C2=O)c1 was read as Shn3 inh set2 20, Peg3 prom inh-1 29, TRPM1 prom inh 12 and ABHD5-PLIN5 inh -8.
`CC(C)c1ccc(/C=N/Nc2ccc(C(=O)O)cc2)cc1` gave PAX8 inh HTS 82*, EWS-Fli inh 75*, Shn3 inh set2 28, Peg3 prom inh-1 85*, TRPM1 prom inh 69*, ABHD5-PLIN5 inh -1 and Peg3 prom inh-2 67*.
`CCCC(=O)NC(c1ccc(Cl)cc1)c1ccc2cccnc2c1O` (stereo not given) gave PAX8 inh HTS 85*, EWS-Fli inh 46, Shn3 inh set2 85, Peg3 prom inh-1 57*, TRPM1 prom inh 75*, ABHD5-PLIN5 inh 12 and Peg3 prom inh-2 65*.
O=C(N[C@@H]1CC[C@H](CCNS(=O)(=O)c2ccccc2Cl)O[C@H]1CO)c1ccccc1 was read as PAX8 inh HTS -4 and EWS-Fli inh 7.

Bioassay records (PubChem BioAssay)
